# Source: PubChem BioAssay (NCATS)
# Several values for one entry are separate records, joined by “and”; a condition that tells them apart may be missing. Equal entries are not always repeated. Records with an inconclusive call do not appear. Activity calls are given as the source filed them. Unless noted, calls come from the whole dose curve; as a rule, active = well fitted curve in the direction sought with a large enough effect; inconclusive = small, poorly fitted or top-dose-only effect, or another doubt; inactive = no such curve, though single readings can be large; an effect the other way counts as inactive or inconclusive.
# Key:
# [1] = biological target: Cytochrome P450 1A2 (Homo sapiens) (UniProt P05177); test: p450-cyp1a2 (AID 410; calls by dose curve; note: potency is the fitted concentration of half-maximal effect)
# Cytochrome P450 1A2 (Homo sapiens), sequence (P05177 whole entry, looked up): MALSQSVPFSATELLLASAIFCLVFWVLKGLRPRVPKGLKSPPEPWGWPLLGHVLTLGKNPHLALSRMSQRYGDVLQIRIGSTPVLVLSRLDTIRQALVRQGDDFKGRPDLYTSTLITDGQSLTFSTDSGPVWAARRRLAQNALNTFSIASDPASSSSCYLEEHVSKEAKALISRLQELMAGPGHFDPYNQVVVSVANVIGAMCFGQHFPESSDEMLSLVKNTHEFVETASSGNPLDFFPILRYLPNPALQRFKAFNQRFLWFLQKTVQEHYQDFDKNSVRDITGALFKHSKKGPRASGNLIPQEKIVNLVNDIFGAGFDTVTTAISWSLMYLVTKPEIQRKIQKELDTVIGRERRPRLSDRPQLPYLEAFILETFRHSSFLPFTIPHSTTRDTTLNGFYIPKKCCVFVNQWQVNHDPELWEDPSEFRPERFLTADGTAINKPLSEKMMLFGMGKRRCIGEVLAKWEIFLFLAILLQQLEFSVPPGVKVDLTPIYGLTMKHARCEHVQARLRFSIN
# Summary of the method: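 20nM CYP1A2 with 100uM Luciferin-ME (at Km) in 100mM KPO4; compound preincubated 10 min, NADPH regeneration added, 60 min at room temperature. Luciferin quantified by luminescence after detection reagent; normalized to 57 uM furafylline.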
# [2] = biological target: Glucocorticoid receptor (Homo sapiens) (UniProt P04150); test: GR-GFP Redistribution (AID 450;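 active = compounds whose dose series gives a full or clear partial fitted curve of increased nuclear translocation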; note: potency is the fitted concentration of half-maximal effect); settings: U2OS GR-GFP nuclear translocation, laser cytometry, 2 h
# Glucocorticoid receptor (Homo sapiens), sequence (P04150 whole entry, looked up, the tested form may be a part): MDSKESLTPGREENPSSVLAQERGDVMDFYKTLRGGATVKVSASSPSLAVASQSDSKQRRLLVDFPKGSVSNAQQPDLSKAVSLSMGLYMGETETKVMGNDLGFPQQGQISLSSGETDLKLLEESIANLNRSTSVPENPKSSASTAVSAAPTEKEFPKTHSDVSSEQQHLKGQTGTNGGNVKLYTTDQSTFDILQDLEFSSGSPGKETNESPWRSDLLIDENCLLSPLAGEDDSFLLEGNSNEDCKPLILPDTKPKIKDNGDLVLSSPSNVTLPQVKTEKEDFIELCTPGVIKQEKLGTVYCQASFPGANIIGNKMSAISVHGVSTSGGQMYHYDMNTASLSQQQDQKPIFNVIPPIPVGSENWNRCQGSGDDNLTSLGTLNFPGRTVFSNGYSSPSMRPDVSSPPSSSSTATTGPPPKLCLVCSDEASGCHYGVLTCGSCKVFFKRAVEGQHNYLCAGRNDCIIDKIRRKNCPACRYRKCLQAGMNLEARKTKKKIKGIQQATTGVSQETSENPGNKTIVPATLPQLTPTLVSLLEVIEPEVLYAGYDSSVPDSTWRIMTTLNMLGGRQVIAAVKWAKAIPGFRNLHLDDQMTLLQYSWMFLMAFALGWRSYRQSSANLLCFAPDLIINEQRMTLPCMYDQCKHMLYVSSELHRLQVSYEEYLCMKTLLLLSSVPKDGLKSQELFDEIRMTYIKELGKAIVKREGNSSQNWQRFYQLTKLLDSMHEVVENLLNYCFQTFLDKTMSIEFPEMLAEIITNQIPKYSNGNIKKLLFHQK
# [3] = biological target: Glucocorticoid receptor (Homo sapiens) (UniProt P04150); test: GR-EFC Redistribution (AID 451; calls by dose curve; note: potency is the fitted concentration of half-maximal effect); settings: CHO-K1 GR-EFC translocation, beta-gal luminescence, 2 h
# Summary of the method: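 CHO-K1 cells expressing nuclear EA and GR-ED fragments of b-gal; compounds titrated up to 46 uM final, 2 h at 37 C. GR nuclear translocation read as complemented b-gal luminescence after 1 h RT detection.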
# [4] = biological target: Mitogen-activated protein kinase 10 (Mus musculus) (UniProt Q61831); test: JNK3 AlphaScreen Assay (AID 530; active = well fitted curve in either direction with a large enough effect, not every such curve was filed as active;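 note: kinase came from lysate of stimulated human HepG2 cells; signal reports phosphorylation of biotinylated GST-cJun 1-79 at Ser73 with 10 µM ATP; % is set by controls: 0 for no effect and ±100 for the full control effect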)
# Summary of the method: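 Pre-activated (IL-1β/TNFα) JNK3 in HepG2 lysates phosphorylates biotin-GST-cJun(1-79), 10 uM ATP; anti-phospho-cJun(Ser73) AlphaScreen read at room temperature, pH 7.6 Tris buffer. Compounds pre-incubated 15 min as titrations.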
# [5] = biological target: 3',5'-cyclic-AMP phosphodiesterase 4B (Homo sapiens) (UniProt Q07343); test: qHTS Assay for Inhibitors of PDE-IV (AID 607; active = well fitted activation curve with a large enough effect in the main read-out, with a control signal flat, not every such curve was filed as active; note: % of control where 0% means no effect)
# 3',5'-cyclic-AMP phosphodiesterase 4B (Homo sapiens), sequence (Q07343 whole entry, looked up): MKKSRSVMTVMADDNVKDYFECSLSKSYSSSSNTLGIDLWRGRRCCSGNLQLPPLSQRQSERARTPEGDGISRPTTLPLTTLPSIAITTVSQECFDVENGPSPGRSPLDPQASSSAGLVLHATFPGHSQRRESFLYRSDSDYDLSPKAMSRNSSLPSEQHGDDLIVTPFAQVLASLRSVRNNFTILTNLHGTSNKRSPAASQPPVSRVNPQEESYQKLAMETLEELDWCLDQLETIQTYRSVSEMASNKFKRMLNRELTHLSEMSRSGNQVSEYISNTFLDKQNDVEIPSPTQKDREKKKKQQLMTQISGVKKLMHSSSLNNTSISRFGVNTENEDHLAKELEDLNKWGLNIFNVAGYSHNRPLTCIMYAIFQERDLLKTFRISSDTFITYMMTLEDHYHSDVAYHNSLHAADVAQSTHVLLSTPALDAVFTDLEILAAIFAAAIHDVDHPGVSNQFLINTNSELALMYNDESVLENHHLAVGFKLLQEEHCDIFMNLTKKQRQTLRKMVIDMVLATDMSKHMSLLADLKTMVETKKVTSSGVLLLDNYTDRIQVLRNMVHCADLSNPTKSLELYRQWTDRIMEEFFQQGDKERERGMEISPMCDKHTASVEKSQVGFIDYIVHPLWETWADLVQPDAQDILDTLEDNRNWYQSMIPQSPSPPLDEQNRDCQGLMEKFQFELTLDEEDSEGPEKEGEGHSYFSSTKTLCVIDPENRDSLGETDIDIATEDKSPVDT
# Summary of the method: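 Live HEK293 cells with a modified cyclic nucleotide-gated (CNG) channel report intracellular cAMP via membrane-potential dye fluorescence (ex 535/em 590 nm). Endogenous PDE-IV was targeted. Compounds were tested at up to 22.9 uM final; RO 20-1724 100 uM served as control.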
# [6] = biological target: Cytochrome P450 2C9 (Homo sapiens) (UniProt P11712); test: qHTS Assay for Inhibitors and Substrates of Cytochrome P450 2C9 (AID 883); note: potency is the fitted concentration of half-maximal effect; nearly all actives have a fitted effect of over 60% in size
# Cytochrome P450 2C9 (Homo sapiens), sequence (P11712 whole entry, looked up): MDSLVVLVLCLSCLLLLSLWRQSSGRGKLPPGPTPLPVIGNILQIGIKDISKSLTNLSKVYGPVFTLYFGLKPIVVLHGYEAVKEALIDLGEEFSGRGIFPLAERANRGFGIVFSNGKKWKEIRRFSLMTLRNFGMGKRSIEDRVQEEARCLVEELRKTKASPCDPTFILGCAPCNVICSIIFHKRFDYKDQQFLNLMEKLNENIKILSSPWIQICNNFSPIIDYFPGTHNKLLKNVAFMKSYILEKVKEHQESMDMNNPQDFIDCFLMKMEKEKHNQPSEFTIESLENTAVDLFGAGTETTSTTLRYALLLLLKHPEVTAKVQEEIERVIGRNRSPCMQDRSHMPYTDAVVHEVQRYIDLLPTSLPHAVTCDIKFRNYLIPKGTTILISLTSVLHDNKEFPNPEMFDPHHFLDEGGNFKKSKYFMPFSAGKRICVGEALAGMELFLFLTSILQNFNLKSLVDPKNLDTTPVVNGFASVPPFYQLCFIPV
# Summary of the method: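 Signal: luciferase luminescence reporting luciferin produced by CYP2C9. Conditions: 10nM enzyme, Luciferin-H 100uM at KM, 25mM KPO4, 37C, 60 min NADPH-driven reaction. Reference: 57uM sulphaphenazole as 100% inhibition.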
# [7] = biological target: Cytochrome P450 3A4 (Homo sapiens) (UniProt P08684); test: qHTS Assay for Activators of Cytochrome P450 3A4 (AID 885); note: nearly all actives have a fitted effect of over 65% in size
# Cytochrome P450 3A4 (Homo sapiens), sequence (P08684 whole entry, looked up): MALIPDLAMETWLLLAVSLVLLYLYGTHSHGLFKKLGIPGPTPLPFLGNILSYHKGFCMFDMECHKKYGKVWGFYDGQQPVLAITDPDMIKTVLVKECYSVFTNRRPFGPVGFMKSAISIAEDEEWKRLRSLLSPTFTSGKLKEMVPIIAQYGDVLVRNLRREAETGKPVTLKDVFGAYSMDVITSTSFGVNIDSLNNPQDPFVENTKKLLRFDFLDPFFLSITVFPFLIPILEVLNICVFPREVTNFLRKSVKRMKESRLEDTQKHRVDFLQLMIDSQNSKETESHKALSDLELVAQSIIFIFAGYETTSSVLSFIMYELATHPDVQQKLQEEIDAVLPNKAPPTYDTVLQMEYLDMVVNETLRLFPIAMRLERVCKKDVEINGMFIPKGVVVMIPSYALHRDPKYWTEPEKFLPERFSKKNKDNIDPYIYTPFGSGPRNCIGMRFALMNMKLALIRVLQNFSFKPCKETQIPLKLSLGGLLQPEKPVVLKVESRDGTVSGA
# Summary of the method: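 Quantitative HTS format: compounds preincubated with 20nM human CYP3A4 and Luciferin-PPXE substrate at KM, reaction started by NADPH regeneration, stopped after 60 min, luciferase luminescence read 20 min later.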
# [8] = biological target: Ubiquitin carboxyl-terminal hydrolase 1 (Homo sapiens) (UniProt O94782); test: Inhibitors of USP1/UAF1: Pilot qHTS (AID 504865);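 note: rhodamine fluorescence freed from ubiquitin-rhodamine substrate followed over time; top concentration of the series differs between compounds; % is set by controls: 0 for no effect and ±100 for the full control effect; nearly all actives have a fitted effect of over 35% in size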
# Ubiquitin carboxyl-terminal hydrolase 1 (Homo sapiens), sequence (O94782 whole entry, looked up): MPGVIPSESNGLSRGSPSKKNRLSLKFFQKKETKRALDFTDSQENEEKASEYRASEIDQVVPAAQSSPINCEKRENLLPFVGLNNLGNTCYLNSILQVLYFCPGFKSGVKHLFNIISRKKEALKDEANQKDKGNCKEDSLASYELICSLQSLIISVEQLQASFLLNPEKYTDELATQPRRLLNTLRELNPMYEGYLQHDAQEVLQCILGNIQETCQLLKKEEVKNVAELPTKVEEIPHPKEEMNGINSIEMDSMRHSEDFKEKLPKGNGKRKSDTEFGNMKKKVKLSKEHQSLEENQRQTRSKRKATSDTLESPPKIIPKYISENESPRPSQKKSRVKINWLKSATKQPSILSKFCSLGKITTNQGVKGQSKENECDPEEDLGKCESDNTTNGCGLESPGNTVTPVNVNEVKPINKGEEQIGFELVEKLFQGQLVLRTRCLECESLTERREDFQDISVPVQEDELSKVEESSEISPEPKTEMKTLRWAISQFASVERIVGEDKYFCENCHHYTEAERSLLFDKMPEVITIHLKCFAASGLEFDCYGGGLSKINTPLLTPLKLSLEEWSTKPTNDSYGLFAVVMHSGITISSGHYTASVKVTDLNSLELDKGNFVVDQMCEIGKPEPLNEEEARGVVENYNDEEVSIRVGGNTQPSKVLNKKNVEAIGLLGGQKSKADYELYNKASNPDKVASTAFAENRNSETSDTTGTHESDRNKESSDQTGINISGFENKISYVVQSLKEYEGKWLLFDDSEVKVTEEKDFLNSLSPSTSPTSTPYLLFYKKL
# Summary of the method: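 Enzyme-free wells gave the negative control, while test wells held 1nM USP1/UAF1 preincubated with compound for 15 min at room temperature. Ub-Rho at 150nM final started the reaction, and fluorescence at 480/540 nm was recorded kinetically.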
# [9] = biological target: DNA dC->dU-editing enzyme APOBEC-3G (Homo sapiens) (UniProt Q9HC16); test: qHTS for inhibitors of Vif-A3G interactions: Validation (AID 588379); note: 0% is about no effect
# DNA dC->dU-editing enzyme APOBEC-3G (Homo sapiens), sequence (Q9HC16 whole entry, looked up): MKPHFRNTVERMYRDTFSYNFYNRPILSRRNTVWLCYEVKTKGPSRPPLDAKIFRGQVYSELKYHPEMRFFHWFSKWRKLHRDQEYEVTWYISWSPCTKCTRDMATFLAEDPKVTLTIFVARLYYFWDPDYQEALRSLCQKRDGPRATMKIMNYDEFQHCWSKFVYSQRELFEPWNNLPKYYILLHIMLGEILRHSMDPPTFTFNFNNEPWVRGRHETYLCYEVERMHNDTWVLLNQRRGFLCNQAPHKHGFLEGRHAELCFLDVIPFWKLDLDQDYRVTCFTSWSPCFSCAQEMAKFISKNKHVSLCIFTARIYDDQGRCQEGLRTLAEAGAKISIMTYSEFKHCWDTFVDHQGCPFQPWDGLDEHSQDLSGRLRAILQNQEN
# Summary of the method: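 HeLa cells stably expressing Vif and A3G-eYFP, 700 cells/well, incubated overnight at 37 deg C, then exposed to compound overnight at 37 deg C. Inhibition of Vif-mediated degradation read as increased yellow fluorescence (Ex 488/Em 500-530) by laser-scanning cytometry.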
# [10] = biological target: Furin (Homo sapiens) (UniProt P09958); test: Furin counterscreen qHTS for Zika virus inhibitors (AID 1347149); note: nearly all actives have a fitted effect of over 70% in size; note: potency is the fitted concentration of half-maximal effect;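 for activity change, negative = inhibition: purified recombinant full-length human furin enzyme at 5 nM; fluorescence gain from furin cutting a BOC-RVRR-AMC peptide substrate over 15 min; top concentration of the series differs between compounds; plate controls were no-inhibitor control for no effect and no-enzyme control for full effect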
# Furin (Homo sapiens), sequence (P09958 whole entry, looked up): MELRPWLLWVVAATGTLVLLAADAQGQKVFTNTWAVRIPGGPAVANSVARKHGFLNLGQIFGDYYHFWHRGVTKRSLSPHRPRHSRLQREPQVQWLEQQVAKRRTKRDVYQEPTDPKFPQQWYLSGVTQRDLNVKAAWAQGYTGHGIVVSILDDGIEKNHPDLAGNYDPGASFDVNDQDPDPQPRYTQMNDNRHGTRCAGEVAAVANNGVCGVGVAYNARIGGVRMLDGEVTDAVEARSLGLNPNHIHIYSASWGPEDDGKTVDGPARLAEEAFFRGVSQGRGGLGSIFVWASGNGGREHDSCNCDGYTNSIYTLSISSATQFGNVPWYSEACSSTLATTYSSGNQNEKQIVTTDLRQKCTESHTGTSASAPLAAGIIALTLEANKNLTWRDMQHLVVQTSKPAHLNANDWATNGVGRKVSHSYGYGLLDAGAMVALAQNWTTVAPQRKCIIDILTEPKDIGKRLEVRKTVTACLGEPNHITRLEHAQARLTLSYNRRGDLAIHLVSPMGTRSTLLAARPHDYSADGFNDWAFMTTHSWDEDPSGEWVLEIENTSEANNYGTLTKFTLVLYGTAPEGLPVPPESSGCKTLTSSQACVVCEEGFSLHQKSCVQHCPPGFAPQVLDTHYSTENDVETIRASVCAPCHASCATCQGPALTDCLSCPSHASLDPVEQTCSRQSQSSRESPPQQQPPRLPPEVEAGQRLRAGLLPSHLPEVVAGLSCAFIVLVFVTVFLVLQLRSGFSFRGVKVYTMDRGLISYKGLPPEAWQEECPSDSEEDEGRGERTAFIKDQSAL
# Summary of the method: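 Fluorogenic cleavage of BOC-RVRR-AMC (2 microM final, Km ~15 µM) was monitored (ex 340, em 450 nm) at 37C after 15 min RT preincubation of 5 nM furin with compounds in HEPES pH 7.0 buffer with CaCl2 and Triton X-100. Percent inhibition was fitted to a 4-parameter Hill curve.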
# [11] = test system: Zika virus NS2B-NS3 protease (linked construct); test: Confirmatory screen NINDS AMC qHTS for Zika virus inhibitors (AID 1347152); note: potency is the fitted concentration of half-maximal effect; nearly all actives have a fitted effect of over 70% in size
# Summary of the method: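 Concentration-response confirmation used the NINDS linked protease (NS2B hydrophilic domain joined to NS3 protease domain), 1 nM, with a 15-min compound preincubation. Substrate, Nle-KRR-AMC at 10 microM, was read by UV fluorescence before and after 15 min.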
# [12] = test system: Zika virus NS2B-NS3 protease (unlinked complex); test: Confirmatory screen GU AMC qHTS for Zika virus inhibitors (AID 1347153);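 note: percent inhibition with 0% = no inhibitor control and 100% = no enzyme control; nearly all actives have a fitted effect of over 70% in size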
# Summary of the method: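 Unlinked enzyme 25 nM, Tris pH 8.0/0.01% Tween 20; cpd 15 min RT, dark; + AMC substrate 10 µM (Km 18.3 µM); 340/450 nm read at t0 and 15 min; % inhibition → 4-param fit.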
# [13] = test system: Zika virus NS2B-NS3 protease; test: Primary screen GU AMC qHTS for Zika virus inhibitors (AID 1347154); note: nearly all actives have a fitted effect of over 70% in size; note: potency is the fitted concentration of half-maximal effect;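 for activity change, negative = inhibition: 0% = no-inhibitor control and -100% = no-enzyme control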
# Summary of the method: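 Unlinked Zika NS2B hydrophilic domain–NS3 protease complex at 25 nM in 10 mM Tris-HCl pH 8.0, 0.01% Tween 20, with an AMC peptide substrate. Fluorescence change (340/450 nm) over 15 min at room temperature, normalized to controls, fitted to 4-parameter Hill.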
# [14] = Confirmatory screen NINDS Rhodamine qHTS for Zika virus inhibitors (AID 1347161);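 note: purified Zika NS2B-NS3 protease with linked NS2B cofactor domain and Rhodamine110 peptide substrate; plate controls were no-inhibitor control for no effect and no-enzyme control for full effect; nearly all actives have a fitted effect of over 60% in size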
# Summary of the method: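 qHTS dose-response: 25 nM linked protease, pH 8.0 Tris/Tween buffer, cpd titration, 15 min RT preinc, 1.5 microM Rhod110 peptide, 15 min reaction (~15% conversion), Ex480/Em540; 4-parameter Hill fit.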
# [15] = Vero cells viability qHTS for Zika virus inhibitors (AID 1347167); note: % is set by controls: 0 for no effect and ±100 for the full control effect
# Summary of the method: (§1)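 Cells seeded at 2.5 x 10^5 cells/mL in DMEM with 4% FBS and attached overnight at 37 degrees C, then exposed to compound for 24 to 48 hours. Viability read as ATP content by CellTiter Glo luminescence.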
# [16] = HepG2 cells viability qHTS for Zika virus inhibitors (AID 1347168); note: % is set by controls: 0 for no effect and ±100 for the full control effect
# Summary of the method: as §1
# [17] = Tertiary RLuc qRT-PCR qHTS assay for Zika virus inhibitors (AID 1347169); note: nearly all actives have a fitted effect of over 55% in size; note: potency is the fitted concentration of half-maximal effect; for activity change, negative = inhibition: top concentration of the series differs between compounds; % is set by controls: 0 for no effect and ±100 for the full control effect
# Summary of the method: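 Inhibition of ZIKV-RLuc replication in Vero cells, read as Renilla luminescence 1-1.5 hrs after live-cell substrate addition, following 48-72 hrs infection at MOI 1-2 in presence of compound.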
# [18] = qHTS Assay for Lipid Storage Modulators (AID 1519; calls by dose curve); settings: Drosophila S3 cells, BODIPY lipid droplet/cell ratio, laser cytometry, cells loaded with oleic acid
# Summary of the method: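 Cells seeded at 5,000 per well were treated with compounds over a concentration series and loaded with oleic acid (400 uM, as added). Lipid droplet fluorescence (488 nm excitation, 500-530 nm channel) was read by laser-scanning cytometry and normalized to 20 uM Triacsin C.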
smiles,measurement,setting,value
Clc1cncc(N2CCNCC2)n1,Potency,[1],2 µM (active)
same,Potency,[2],> 46 µM (inactive)
same,Potency,[3],> 46 µM (inactive)
same,outcome,[4],inactive
same,Potency,[5],inactive
same,Potency,[6],2 µM (active)
same,Potency,[7],inactive
same,Potency,[8],inactive
same,Potency,[9],inactive
same,Potency,[10],24.1 µM (active) and 10.8 µM (active)
same,Potency,[11],24.1 µM (active) and 8.57 µM (active)
same,Potency,[12],inactive
same,Potency,[13],15 µM (active)
same,Potency,[14],inactive
same,Potency,[15],inactive
same,Potency,[16],inactive
same,Potency,[17],inactive
CC1O[C@@H](O[C@@H]2C(O)C[C@H](O[C@@H]3C(O)C[C@@H](OC4CC[C@@]5(C)C6CC[C@]7(C)C(C8=CC(=O)OC8)CC[C@@]7(O)C6CC[C@@H]5C4)OC3C)OC2C)CC(O)[C@H]1O (stereo not given in full),"activity change, negative = inhibition",[18]; at 57.5 µM (top of the series),3.23% (inactive)
same,max response,[18]; measured here: cell count channel max response,20.2%
same,max response,[18]; measured here: lipid channel max response,25.7%
same,Potency,[10],inactive
same,Potency,[15],inactive
same,Potency,[17],0.208 µM (active)
CCCCC/C=C\C[C@@H](/C=C/C=C\C/C=C\CCCC(=O)O)OO,"activity change, negative = inhibition",[13],11.4% [at 0.59 µM] (inactive)
CCCCC/C=C\C/C=C\C/C=C\C/C=C\CCCCCC(=O)NCCO,"activity change, negative = inhibition",[13],3.5% [at 6.83 µM] (inactive)
